The source of these data is PubChem BioAssay (NCATS).

Molecules are shown by their SMILES. A number with no mark means an inactive call. No rule for the calls is given here.
Potency is read from the fitted curve at half-maximal effect.

The subject of this assay is HIV-1 nucleocapsid protein NCp7 (binding to TG oligonucleotide). Description: HIV Nucleocapsid (AID 346).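 Also: potency is for inhibitors that block NC binding and lower polarization.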 As to conditions: HIV-1 NC / fluorescein-TGTGTGTG probe, fluorescence polarization. A digest of the protocol:
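HIV-1 NC (100 nM) binding to fluorescein-labelled ssDNA TG4xF (10 nM) in Hepes pH 7.5, 250mM NaCl, 1uM ZnCl2, TCEP and 2-mercaptoethanol; compounds pin-transferred, 1 hr room temperature, fluorescence polarization read on CCD imager.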
A general note: In fluorescence polarisation assays a small probe gives low polarisation when free and higher when bound to something large.
With `c1ccc(CNc2nc(-c3ccoc3)nc3ccccc23)cc1`, the Potency was more than 20 µM.

As for `COc1cccc(Cn2c(=O)c(C)nc3cnc(N(C)C)nc32)c1`, the Potency was more than 4 µM.

As to `COc1ccccc1CNc1nc(-c2ccccc2OC)nc2ccccc12`, the Potency is more than 20 µM.

With `Cn1c(=O)c(-c2ccc(Cl)cc2)nc2cnc(Oc3cccc(Cl)c3)nc21`, the Potency was more than 20 µM.

Turning to `COCC(=O)N1CCC2(CCCN(c3ncccn3)C2)CC1`, the Potency was more than 20 µM.

Take `COCC(=O)N1CCC2(CC1)CN(C(c1ccccc1)c1ccccc1)C2`: the Potency was more than 20 µM.

`Cc1ccccc1-c1ccc2ncnc(NCCN3CCOCC3)c2c1`: the Potency is more than 20 µM.

For `O=C(Nc1ccccc1)N1CCCC2(CCN(C(=O)c3cccc(F)c3)CC2)C1`, the Potency was more than 20 µM.

`Cc1ccccc1-c1ccc2ncnc(N3CCOCC3)c2c1`: the Potency was more than 20 µM.

In the case of `COc1ncc2ncc(=O)n(Cc3ccc(F)cc3)c2n1`, the Potency was more than 20 µM.

With `COc1ccc(Oc2ncc3nc(C)c(=O)n(Cc4cccc(OC)c4)c3n2)cc1`, the Potency is more than 20 µM.

On to `Cc1noc(C)c1-c1cncnc1NCc1ccccc1`, for which the Potency is more than 20 µM.

Consider `c1csc(CNc2nc(-c3ccoc3)nc3ccccc23)c1`, for which the Potency was more than 20 µM.

Take `COCCn1c(=O)c(-c2ccc(Cl)cc2)nc2cnc(N3CCNCC3)nc21`: the Potency was more than 20 µM.

In the case of `COCCNc1nc(-c2ccc(N(C)C)cc2)nc2ccccc12`, the Potency is more than 20 µM.

In the case of `CNc1nc(-c2ccoc2)nc2ccccc12`, the Potency is more than 20 µM.
